High-throughput results from PubChem BioAssay.
Pf Dd2 growth: Plasmodium falciparum Dd2 growth inhibition | P. falciparum Dd2 growth, SYBR Green, 72 h | Potency, µM (highest dose often 28.9 µM), without a hit: at the top dose activity, negative = inhibition, hits mostly inhibitors | 120,000 tested, 4.3% active; active means well fitted inhibition curve with a large enough effect;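 further: plate controls were DMSO vehicle for no effect and reference drug for full effect; nearly all actives have a fitted effect of over 65% in size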
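Readout: SYBR Green fluorescence, 485 nm excitation, 535 nm emission, after ~16 h lysis at 37C. Before that, Dd2-infected red cells (2.5% hematocrit) grew 72 h with compound, 29 uM top final concentration.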
An asterisk follows results filed as active; i = inactive; [ ] = dose if it differs, or a comment. Many of the other results were omitted from the sample, so hits are more common in it than they were. Potency means the concentration at half of the fitted maximal effect.

SMILES	Pf Dd2 growth
COCC(=O)N1CCn2c(nn(-c3ccc(F)cc3)c2=O)C1	-10.2%[44.1 µM]
COCC(=O)N[C@@H]1CN(CC2CC2)CC[C@@H]1c1nc(C)no1	i[5.79 µM]
FC(F)(F)c1cccc(C2=NOC3(CCN(Cc4cccc5ccccc45)CC3)C2)c1	-12.7%
Cc1cc(C)c2c(=O)cc(C(=O)Nc3sc4c(c3C(=O)NCc3cccnc3)CCCC4)oc2c1	26.8%
C=CCN1CC2(CCC1=O)CCN(C(=O)C1CCc3ccccc31)CC2 (stereo unspecified)	-13.4%
CC(C)S(=O)(=O)c1oc(-c2cccs2)nc1S(=O)(=O)c1ccc(F)cc1	10µM*
Cc1ccc(Cn2c(SCc3ccc(C(=O)NCCc4ccccc4)cc3)nc3ccncc32)cc1	6.31µM*
CCC(C)NC(=O)C1CCC(CNS(=O)(=O)c2cccc3nsnc23)CC1 (stereo unspecified)	0.794µM*
COC[C@@H]1CN(Cc2ccc(C)o2)C[C@H]1C(=O)N(C)C	-18.4%
COC1CCN(C(=O)C(C)(C)Oc2nn(CCOc3ccccc3)c3ccccc23)CC1	i
Cc1c(CCNC(=O)Cc2ccccc2)sc2nc(-c3ccc(F)cc3)nn12	i
COc1cc(-c2nc(-c3c(C)noc3C)cc3cc(C)oc23)ccn1	11.2µM*
CN(C)C(=O)CCC(=O)N1CCN(Cc2ccccc2)CC(O)C1 (stereo unspecified)	10.5%
CCc1nc2c(c(-c3ccc(Cl)cc3)n1)CCN([S+](=O)([O-])c1cccc(OC)c1)CC2	12.6µM*
O=C(Nc1ccc(F)c(Cl)c1)N(Cc1ccc2c(c1)OCO2)C1CCN(Cc2ccccc2)CC1	8.91µM*
Cc1ccc(-n2nc(C)c([C@@H]3C=C[C@@H](NCc4ccc(N(C)C)cc4)C3)c2C)cc1Cl	-42.3%[44.1 µM]
COc1ccc(CNC(=O)CSc2ncc3c(n2)-c2cc(Cl)ccc2N(Cc2ccccc2)S3(=O)=O)cc1	-29.4%
Cc1cc(C(=O)N2CCC3(CCCN(C(C)C)C3=O)C2)c(-c2ccccc2)o1 (stereo unspecified)	-25.0%
CN(C)c1nc2c(c(=O)[nH]1)CCN(Cc1ccc(F)cc1F)CC2	0.6%[5.79 µM]
COc1ccc(C(=O)/C=C/c2cn(CC(O)CN3CCc4ccccc43)c3ccccc23)cc1OC (stereo unspecified)	8.91µM*
COc1ccc(C(=O)N2CCC3(CC2)COc2ccccc2CN3)cc1	1.41µM*
COc1ccc(NC(=O)NC2CCN(C(=O)N3CC4CC(C3)[C@H]3CCCC(=O)N3C4)CC2)cc1 (stereo partly specified)	12.8%
CCCCc1ncc(CN2CCCC(C(=O)Nc3ccccc3-c3ccc(OC)cc3)C2)[nH]1 (stereo unspecified)	8.91µM*
CCOC(=O)C1(Cc2ccc(F)cc2F)CCCN(C(=O)c2c(C)nc3ncccn23)C1 (stereo unspecified)	-11.9%
CCN(CC)CCCNC(=O)CN1C(=O)COc2ccc(S(=O)(=O)N3CCC(C)CC3)cc21	5.8%
SMILES	Pf Dd2 growth
Cc1ccc(C)c(CSc2ccc3nnc(CCNS(=O)(=O)c4ccccc4)n3n2)c1	-4.0%
CCOC(=O)c1ccc(NC(=O)c2csc3c2CCCC3)cc1	-22.3%
Cc1cccc(CN2CCCC(COc3ccccc3C(=O)N3CCOCC3)C2)c1 (stereo unspecified)	0.0%
COCCNC(=O)NC[C@H]1O[C@@H]2C[C@@H](CC(=O)NCc3nccn3C)O[C@@H]2[C@@H]1O	15.8%[44.1 µM]
COc1cccc(NC(=O)c2sc3nc(C)c(C(=O)Nc4ccc(C)cc4C)c(-c4ccc(C)o4)c3c2N)c1	11.2µM*
CS(=O)(=O)N1CCCC(C(=O)NCCN2CCOCC2)CCNC(=O)CC1 (stereo unspecified)	40.4%
C#CCOc1ccc(C(=O)N[C@@H]2CN(Cc3ccc(C(=O)O)cc3)CCC[C@H]2O)cc1	-3.7%[44.1 µM]
Cc1ccccc1C(=O)Nc1ccc2nc(SCCOc3ccccc3)sc2c1	i
CC(C)c1nncn1C1CCN(S(=O)(=O)c2ccc(C(F)(F)F)cc2)CC1	-21.6%
CC(C)(C)NC(=O)NCc1cc2n(n1)CCCN(C(=O)C1CCC1)C2	4.6%
O=[S+]1([O-])NCC2(CCN(Cc3cncs3)CC2)Nc2ccccc21	-10.6%
CCOc1ccccc1CN1CCN(S(=O)(=O)c2ccccc2)CC1	11.9%
Cc1oc(-c2cccc(Oc3ccccc3)c2)nc1CN1CC[C@H](N(C)C)C1	-13.0%
O=C(NCc1csc(-c2cnccn2)n1)[C@H]1CCC[C@H](O)C1	-10.8%
CC(C)NC(=O)C(C)[C@@H]1CC[C@@]2(C)CC[C@H](NC(=O)c3cncnc3)[C@@H](C)[C@@H]2[C@H]1O (stereo partly specified)	-0.3%[44.1 µM]
O=C(c1ccc(Cl)cc1)N1CC2(CCN(C3COC3)C2)Cc2ccccc21 (stereo unspecified)	-23.3%
CC(C)NC(=O)C(C)[C@@H]1CC[C@@]2(C)CC[C@H](NC(=O)CC(C)(C)C)[C@@H](C)[C@@H]2[C@H]1O (stereo partly specified)	6.31µM*
O=C(O)CCC(=O)Nc1sc2c(c1C(=O)Nc1ccccc1)CCCCC2	1.9%
CC(C)NC(=O)CN1CN(c2ccccc2)C2(CCN(C(=O)NCc3ccccc3)CC2)C1=O	i
CCCOc1ccc(-c2nc3ccc(-c4ccc(OC)c(OC)c4OC)cc3o2)cc1	10µM*
COCc1ncc(C)n1CCNC(=O)c1ccc(C)[nH]c1=O	-13.2%
